This is an account of results in PubChem BioAssay (Tox21).

Values joined by “and” are separate entries in the source; they are usually repeats but may differ in a detail not shown here. Equal values may be shown once. Inconclusive results are not listed. Where a call stands in place of a potency, no number is given. Active and inactive are the calls of the source. Calls come from the whole dose curve; as a rule, active = well fitted curve in the direction sought with a large enough effect in the repeat runs; inconclusive = weak or mixed curves; inactive = no such curve, though single readings can be large; an effect the other way counts as inactive or inconclusive.
Note: nearly all actives have a fitted effect of over 50% in size.
Potency is the fitted concentration of half-maximal effect.

Chain of Cytochrome P450 1A2 (Homo sapiens) (P05177 whole entry, looked up): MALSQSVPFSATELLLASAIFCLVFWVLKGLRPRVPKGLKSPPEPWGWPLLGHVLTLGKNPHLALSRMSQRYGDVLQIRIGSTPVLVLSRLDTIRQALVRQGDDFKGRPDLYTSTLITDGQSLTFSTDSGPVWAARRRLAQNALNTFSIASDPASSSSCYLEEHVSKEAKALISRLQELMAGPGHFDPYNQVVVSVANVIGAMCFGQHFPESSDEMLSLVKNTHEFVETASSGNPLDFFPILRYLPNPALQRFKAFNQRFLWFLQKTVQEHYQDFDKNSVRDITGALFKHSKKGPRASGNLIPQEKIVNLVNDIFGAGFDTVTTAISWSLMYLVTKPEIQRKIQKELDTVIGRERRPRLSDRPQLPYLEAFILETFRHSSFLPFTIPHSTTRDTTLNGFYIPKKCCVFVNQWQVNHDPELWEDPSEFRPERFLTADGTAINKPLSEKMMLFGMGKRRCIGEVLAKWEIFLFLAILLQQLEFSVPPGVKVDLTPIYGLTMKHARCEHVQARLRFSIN
Chain of Cytochrome P450 2C9 (Homo sapiens) (P11712 whole entry, looked up): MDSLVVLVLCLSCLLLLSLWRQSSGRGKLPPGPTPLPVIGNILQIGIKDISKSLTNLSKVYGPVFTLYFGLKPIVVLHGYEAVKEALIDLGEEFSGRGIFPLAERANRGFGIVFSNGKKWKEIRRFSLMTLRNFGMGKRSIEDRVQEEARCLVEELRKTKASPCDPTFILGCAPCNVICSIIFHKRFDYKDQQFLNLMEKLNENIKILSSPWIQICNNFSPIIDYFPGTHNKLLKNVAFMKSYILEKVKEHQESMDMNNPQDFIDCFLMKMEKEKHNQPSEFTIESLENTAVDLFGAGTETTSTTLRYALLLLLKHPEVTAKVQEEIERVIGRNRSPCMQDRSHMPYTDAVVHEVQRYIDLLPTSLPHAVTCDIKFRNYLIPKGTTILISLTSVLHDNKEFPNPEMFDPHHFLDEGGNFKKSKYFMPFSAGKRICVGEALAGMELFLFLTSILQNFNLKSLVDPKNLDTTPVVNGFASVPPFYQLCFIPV
Chain of Voltage-gated inwardly rectifying potassium channel KCNH2 (Homo sapiens) (Q12809 whole entry, looked up): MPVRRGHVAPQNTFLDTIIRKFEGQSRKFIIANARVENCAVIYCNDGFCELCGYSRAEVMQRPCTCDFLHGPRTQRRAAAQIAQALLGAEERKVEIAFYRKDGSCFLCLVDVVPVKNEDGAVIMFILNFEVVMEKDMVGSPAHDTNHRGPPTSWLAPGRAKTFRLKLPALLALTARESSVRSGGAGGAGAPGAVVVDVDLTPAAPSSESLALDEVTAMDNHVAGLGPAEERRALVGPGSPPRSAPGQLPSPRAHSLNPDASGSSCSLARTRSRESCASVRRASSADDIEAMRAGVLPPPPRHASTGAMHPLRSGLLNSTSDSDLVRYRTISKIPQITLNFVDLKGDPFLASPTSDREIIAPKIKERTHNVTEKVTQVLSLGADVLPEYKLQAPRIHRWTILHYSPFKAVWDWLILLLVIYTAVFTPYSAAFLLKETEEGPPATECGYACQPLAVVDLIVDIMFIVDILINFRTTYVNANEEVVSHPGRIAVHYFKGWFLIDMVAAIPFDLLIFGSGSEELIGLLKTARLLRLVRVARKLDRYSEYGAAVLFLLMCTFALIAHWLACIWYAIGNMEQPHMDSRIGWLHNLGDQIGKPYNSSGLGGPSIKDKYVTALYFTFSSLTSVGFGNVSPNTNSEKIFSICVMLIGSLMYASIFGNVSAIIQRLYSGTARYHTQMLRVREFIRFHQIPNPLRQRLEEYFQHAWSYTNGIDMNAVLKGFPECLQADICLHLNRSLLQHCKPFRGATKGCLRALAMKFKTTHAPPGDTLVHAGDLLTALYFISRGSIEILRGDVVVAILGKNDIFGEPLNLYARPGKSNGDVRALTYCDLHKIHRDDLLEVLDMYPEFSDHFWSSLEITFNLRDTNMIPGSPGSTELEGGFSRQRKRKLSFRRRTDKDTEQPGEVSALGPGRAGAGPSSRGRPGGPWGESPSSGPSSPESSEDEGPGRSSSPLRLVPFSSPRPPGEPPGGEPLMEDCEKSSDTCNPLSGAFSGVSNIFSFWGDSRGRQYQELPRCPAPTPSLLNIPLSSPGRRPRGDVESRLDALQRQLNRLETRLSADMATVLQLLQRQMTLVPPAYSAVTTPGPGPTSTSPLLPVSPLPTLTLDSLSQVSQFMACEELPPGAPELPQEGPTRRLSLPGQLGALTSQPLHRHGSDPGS

One assay has as its target Cytochrome P450 2C9 (Homo sapiens) (UniProt P11712). The assay can be described thus: Cytochrome P450 Family 2 Subfamily C Member 9 (CYP2C9) small molecule antagonists: luciferase reporter qHTS assay (AID 1671198). As to conditions: P450-Glo CYP2C9 enzyme assay, luciferin luminescence; series mostly up to 115 µM. The essentials: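 CYP2C9 activity was measured with a P450-Glo proluciferin substrate. Enzyme–substrate mix was held with compound for 10 min at room temperature, then NADPH regeneration solution was added for 1 h at 37C. Luciferin product was read as luminescence.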
(A reporter such as luciferase makes a cellular process visible.)
As to `Cc1ccc(Nc2c(F)cccc2Cl)c(CC(=O)O)c1`, the Potency was 17.4 µM (active).
`C=C(C)C(=O)OCCC(F)(F)C(F)(F)C(F)(F)C(F)(F)C(F)(F)C(F)(F)F`: the Potency result was “inactive”.
The same measure, in the same setting: then `C=C(C)c1ccccc1`, with “inactive”; and `CC(C)OC(=O)c1ccccc1C(=O)OC(C)C`, with 39.9 µM (active); and `Cc1cc(CCC(=O)OCCOCCOCCOC(=O)CCc2cc(C)c(O)c(C(C)(C)C)c2)cc(C(C)(C)C)c1O`, with 0.617 µM (active).
The same measure, in the same setting: then `Cc1cc(CCCOc2c(C)cc(-c3noc(C(F)(F)F)n3)cc2C)on1`, with 8.71 µM (active).
For the molecule `O=c1[nH][nH]c(=O)c2cc([N+](=O)[O-])ccc12`, the Potency result was “inactive”.
Same read-out and setting: with `CCOC(=O)N1CCC(Nc2ccc(Cl)cc2N)CC1` the figure was 8.71 µM (active).
The same measure, in the same setting: then `O=C1OC[C@H](Cc2cccc(O)c2)[C@H]1Cc1cccc(O)c1`, with 13.5 µM (active).
Consider `COc1ccc2nc(S(=O)Cc3ncc(C)c(OC)c3C)[nH]c2c1` (stereo unspecified), for which the Potency was 31.3 µM (active) and 13.8 µM (active).
Regarding `CC(=O)OCC1=C(C(=O)O)N2C(=O)[C@@H](NC(=O)CSc3ccncc3)[C@H]2SC1`, the Potency was 13.8 µM (active).
The same measure, in the same setting: with `CSSc1ccoc1C` the entry was “inactive”; with `CCCCCCCC/C=C\CCCCCCCC(=O)OCCO`, 18.8 µM (active).
Still for that read-out and setting: then `CCC(CO)(CO)CO`, with “inactive”; and `CC1CCc2nccnc21` (stereo unspecified), with “inactive”; and `CCCCC[C@H](O)/C=C/[C@H]1[C@H](O)CC(=O)[C@@H]1C/C=C\CCCC(=O)O`, with “inactive”.
On the same count and under the same terms, then `COc1ccc(CCN(C)CCCN2CCc3cc(OC)c(OC)cc3CC2=O)cc1OC`, with “inactive”; and `CC(C)COC(=O)COc1cc(Cl)c(Cl)cc1Cl`, with 35.5 µM (active).
As to `CC(C(=O)O)c1ccc(C(=O)c2cccs2)cc1` (stereo unspecified), the Potency was 7.76 µM (active).
The same measure, in the same setting: then `CCCCCCCCCCCC(=O)OCC(O)CO` (stereo unspecified), with 39.9 µM (active); and `C=CCOC(=O)COCCC(C)C`, with “inactive”.
On the same count and under the same terms, with `CCNc1nc(N)nc(Cl)n1` the entry was “inactive”.
Still for that read-out and setting: with `O=C(CCS)OCC(COC(=O)CCS)(COC(=O)CCS)COC(=O)CCS` the figure was 15.9 µM (active); with `CC(=O)Oc1cccc(O)c1`, “inactive”; with `Cc1cccc2sc(N)nc12`, “inactive”.
On to `COc1ccc(-c2cc(=S)ss2)cc1`, for which the Potency was 12.3 µM (active).
As to `OCC(CO)n1cnc(-c2ccc(F)cc2)c1-c1ccnc(Oc2ccccc2)n1`, the Potency is 35.6 µM (active).
For the molecule `O=[N+]([O-])c1ccc2ncccc2c1`, the Potency entry is “inactive”.
Same read-out and setting: then `FC(F)(F)C(F)(F)C(F)(F)C(F)(F)CCI`, with “inactive”; and `COc1ccc(/C=C/C(=O)c2ccc(OC)cc2OC)cc1`, with 6.92 µM (active); and `CCC1CCC(CCC(=O)O)C1` (stereo unspecified), with 36.4 µM (active).

The target of a further assay is Cytochrome P450 1A2 (Homo sapiens) (UniProt P05177). Nature of the assay: Cytochrome P450 Family 1 Subfamily A Member 2 (CYP1A2) small molecule antagonists: luciferase reporter qHTS assay (AID 1671199). As to conditions: P450-Glo CYP1A2 enzyme, luciferin luminescence, 1 h; series mostly up to 115 µM. The essentials:
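Compounds were incubated with CYP1A2 and a luminogenic proluciferin substrate for 10 min at room temperature before the reaction was started with NADPH regeneration solution. After 1 h, detection reagent was added and light output, proportional to CYP activity, was recorded.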
Take `Cc1ccc(Nc2c(F)cccc2Cl)c(CC(=O)O)c1`: the Potency was 12.3 µM (active).
On the same count and under the same terms, with `C=C(C)C(=O)OCCC(F)(F)C(F)(F)C(F)(F)C(F)(F)C(F)(F)C(F)(F)F` the entry was “inactive”.
Still for that read-out and setting: with `CC(C)OC(=O)c1ccccc1C(=O)OC(C)C` the figure was 3.56 µM (active); with `Cc1cc(CCC(=O)OCCOCCOCCOC(=O)CCc2cc(C)c(O)c(C(C)(C)C)c2)cc(C(C)(C)C)c1O`, “inactive”; with `O=c1[nH][nH]c(=O)c2cc([N+](=O)[O-])ccc12`, “inactive”.
On the same count and under the same terms, then `CCOC(=O)N1CCC(Nc2ccc(Cl)cc2N)CC1`, with “inactive”.
With `O=C1OC[C@H](Cc2cccc(O)c2)[C@H]1Cc1cccc(O)c1`, the Potency was 10.7 µM (active).
As to `COc1ccc2nc(S(=O)Cc3ncc(C)c(OC)c3C)[nH]c2c1` (stereo unspecified), the Potency is 8.83 µM (active) and 15.5 µM (active).
With `CC(=O)OCC1=C(C(=O)O)N2C(=O)[C@@H](NC(=O)CSc3ccncc3)[C@H]2SC1`, the Potency entry is “inactive”.
The same measure, in the same setting: then `CSSc1ccoc1C`, with “inactive”.
Same read-out and setting: with `CCC(CO)(CO)CO` the entry was “inactive”.
Same read-out and setting: then `CCCCC[C@H](O)/C=C/[C@H]1[C@H](O)CC(=O)[C@@H]1C/C=C\CCCC(=O)O`, with “inactive”.
In the case of `C[C@H](CS)C(=O)N1CCC[C@H]1C(=O)O`, the Potency entry was “inactive”.
Turning to `COc1ccc(CCN(C)CCCN2CCc3cc(OC)c(OC)cc3CC2=O)cc1OC`, the Potency entry was “inactive”.
Still for that read-out and setting: then `CC(CN(CCN(CC(C)OCCO)CC(C)OCCO)CC(C)OCCO)OCCO` (stereo unspecified), with “inactive”.
On to `CC(C)COC(=O)COc1cc(Cl)c(Cl)cc1Cl`, for which the Potency was 31.6 µM (active).
Still for that read-out and setting: then `C=CCOC(=O)COCCC(C)C`, with “inactive”; and `CCNc1nc(N)nc(Cl)n1`, with 31.7 µM (active).
Turning to `O=C(CCS)OCC(COC(=O)CCS)(COC(=O)CCS)COC(=O)CCS`, the Potency entry was “inactive”.
The same measure, in the same setting: then `Cc1cccc2sc(N)nc12`, with 18.1 µM (active); and `Nc1ccc(NC(=O)c2ccc(N)cc2)cc1`, with “inactive”.
As for `Cc1ccc(S(=O)(=O)NC(=O)NC2CCCCC2)cc1`, the Potency result was “inactive”.
Same read-out and setting: then `COc1ccc(-c2cc(=S)ss2)cc1`, with 0.911 µM (active); and `OCC(CO)n1cnc(-c2ccc(F)cc2)c1-c1ccnc(Oc2ccccc2)n1`, with “inactive”; and `O=[N+]([O-])c1ccc2ncccc2c1`, with 1.59 µM (active).
In the case of `FC(F)(F)C(F)(F)C(F)(F)C(F)(F)CCI`, the Potency entry is “inactive”.
Same read-out and setting: then `COc1ccc(/C=C/C(=O)c2ccc(OC)cc2OC)cc1`, with 4.56 µM (active).

For a further assay, the target named is Voltage-gated inwardly rectifying potassium channel KCNH2 (Homo sapiens) (UniProt Q12809). The assay can be described thus: Human Ether-a-go-go-Related Gene (hERG) channel small molecule antagonists: fluorescence cell-based qHTS assay (AID 1671200). As to conditions: hERG-U2OS cells, FluxOR thallium flux fluorescence; series mostly up to 76.8 µM. The procedure, abridged:
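Thallium served as the potassium surrogate; its influx into dye-loaded U2OS cells carrying the channel was measured by fluorescence over 2 min.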
In general terms: The hERG channel carries a current that helps repolarise heart muscle cells.
With `Cc1ccc(Nc2c(F)cccc2Cl)c(CC(=O)O)c1`, the Potency entry is “inactive”.
Same read-out and setting: then `C=C(C)C(=O)OCCC(F)(F)C(F)(F)C(F)(F)C(F)(F)C(F)(F)C(F)(F)F`, with “inactive”.
On the same count and under the same terms, with `C=C(C)c1ccccc1` the entry was “inactive”; with `CC(C)OC(=O)c1ccccc1C(=O)OC(C)C`, “inactive”; with `Cc1cc(CCC(=O)OCCOCCOCCOC(=O)CCc2cc(C)c(O)c(C(C)(C)C)c2)cc(C(C)(C)C)c1O`, “inactive”.
As for `O=c1[nH][nH]c(=O)c2cc([N+](=O)[O-])ccc12`, the Potency entry is “inactive”.
On the same count and under the same terms, then `CCOC(=O)N1CCC(Nc2ccc(Cl)cc2N)CC1`, with “inactive”; and `CSSc1ccoc1C`, with “inactive”; and `CCC(CO)(CO)CO`, with “inactive”.
Same read-out and setting: then `CC1CCc2nccnc21` (stereo unspecified), with “inactive”.
Same read-out and setting: with `CCCCC[C@H](O)/C=C/[C@H]1[C@H](O)CC(=O)[C@@H]1C/C=C\CCCC(=O)O` the entry was “inactive”; with `C[C@H](CS)C(=O)N1CCC[C@H]1C(=O)O`, “inactive”; with `Cc1ccc(NC(=O)N(C)C)cc1NC(=O)N(C)C`, “inactive”.
On to `CC(C(=O)O)c1ccc(C(=O)c2cccs2)cc1` (stereo unspecified), for which the Potency entry was “inactive”.
On the same count and under the same terms, with `C=CCOC(=O)COCCC(C)C` the entry was “inactive”; with `CCNc1nc(N)nc(Cl)n1`, “inactive”; with `O=C(CCS)OCC(COC(=O)CCS)(COC(=O)CCS)COC(=O)CCS`, 38.9 µM (active).
Still for that read-out and setting: with `CC1=CC[C@@]23C[C@@H]1C(C)(C)[C@@H]2CC[C@H]3C` the entry was “inactive”; with `CC(=O)Oc1cccc(O)c1`, “inactive”.
On the same count and under the same terms, then `Cc1cccc2sc(N)nc12`, with “inactive”; and `Nc1ccc(NC(=O)c2ccc(N)cc2)cc1`, with “inactive”.
As for `CCCCOCCOC(=O)c1cccnc1`, the Potency entry is “inactive”.
Still for that read-out and setting: then `Cc1ccc(S(=O)(=O)NC(=O)NC2CCCCC2)cc1`, with “inactive”; and `COc1ccc(-c2cc(=S)ss2)cc1`, with “inactive”; and `OCC(CO)n1cnc(-c2ccc(F)cc2)c1-c1ccnc(Oc2ccccc2)n1`, with “inactive”.
In the case of `O=[N+]([O-])c1ccc2ncccc2c1`, the Potency entry was “inactive”.
The same measure, in the same setting: then `FC(F)(F)C(F)(F)C(F)(F)C(F)(F)CCI`, with “inactive”; and `CCC1CCC(CCC(=O)O)C1` (stereo unspecified), with “inactive”.
